Assay outcomes from PubChem BioAssay.
GLD-1 RNA inh = GLD-1/TGE RNA complex disruptors, primary screen, biochemical, fluorescence polarization. Female germline-specific tumor suppressor gld-1 (Caenorhabditis elegans), Q17339. purified GLD-1 + fluorescein TGE RNA. inhibition, % at 5.96 µM. hit rate 0.44% among 320,000. AID 2280, 2010;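 active = percent inhibition above a per-plate cutoff, the plate mean of test compounds plus 3 SD, cut at about 30% in these data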;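 also: 0% = DMSO wells with GLD-1 and probe and 100% = wells lacking GLD-1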
Bcl-xL primary = inhibitors of human Bcl-xL, primary screen, biochemical, fluorescence polarization, HTS; Bcl-2-like protein 1 (Homo sapiens), Q07817; GST-Bcl-xL / FITC-Bim BH3 peptide fluorescence polarization; inhibition, % at 10.9 µM; hit rate 0.7% among 320,000; AID 2129, 2009;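 active = inhibition above the mean of all tested compounds plus 3 SD, cutoff set per campaign, cut at about 30% in these data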;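 also: 0% = DMSO wells and 100% = unlabeled Bim-BH3 peptide competitor; inhibitors lower millipolarization by displacing the labeled peptide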
Target sequence (Q07817 whole entry, looked up): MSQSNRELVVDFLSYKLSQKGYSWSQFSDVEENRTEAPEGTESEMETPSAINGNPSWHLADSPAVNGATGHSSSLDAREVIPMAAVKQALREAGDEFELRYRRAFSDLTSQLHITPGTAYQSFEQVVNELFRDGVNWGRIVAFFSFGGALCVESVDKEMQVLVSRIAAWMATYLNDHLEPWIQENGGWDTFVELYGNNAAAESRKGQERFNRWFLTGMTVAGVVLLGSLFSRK
IDE act = human IDE activators in live cells, primary screen, fluorescence polarization, HEK cells, FAbeta-B substrate | activation, % at 5.96 µM | FAbeta-B cleavage; 0% vehicle, 100% cell-free pure enzyme wells | AID 493087, 2011 | hit rate 0.073% among 340,000;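 active = activation above the mean of all tested compounds plus 3 SD, set per screening campaign, cut at about 17% in these data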
MEX-5 binding = MEX-5 zinc finger RNA-binding disruptors – biochemical, C. elegans, fluorescence polarization, MLPCN library, primary screen | Zinc finger protein mex-5 (Caenorhabditis elegans), Q9XUB2 | MEX-5/FITC-TCR2 RNA binding; hits give low values | activity score (negative = inhibition of binding), % at 10 µM | hit rate 0.38% among 300,000 | AID 1832, 2009;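 active = inhibition past about -25% in most replicates, and total fluorescence under double the plate's negative control median, limit read from the data; inconclusive = replicates evenly split on the limit, or fluorescence at least double controls; inactive = too little inhibition in most replicates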;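 also: 0% = DMSO and -100% = 5 µM competing unlabeled TCR2 RNA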
MCL1-BIM inh = inhibitors of MCL1 binding to BIM-BH3, primary screen, biochemical, fluorescence polarization. hit rate 0.68% among 320,000. inhibition, % at 10.9 µM. Induced myeloid leukemia cell differentiation protein Mcl-1 (Homo sapiens), Q07820. GST-MCL1 / FITC-Bim-BH3 fluorescence polarization. AID 2057, 2009;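 active = inhibition above the mean inhibition of all tested compounds plus 3 SD, set per campaign, cut at about 40% in these data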;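 also: 0% = DMSO wells and 100% = unlabeled Bim-BH3 peptide control; higher means more loss of mP so more displacement of Bim peptide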
IDE cell inh = human IDE inhibitors in live cells, primary screen, fluorescence polarization, HEK cells, FAbetaB substrate; FAbetaB cleavage; inhibition, % at 5.59 µM; hit rate 0.41% among 320,000; AID 434962, 2010;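 active = percent inhibition above the average of all tested compounds plus 3 SD, set per screening campaign, cut at about 16% in these data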;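 also: IDE supplied by intact live HEK cells; FP after avidin binding of uncleaved biotin substrate so inhibition keeps polarization high; 0% = DMSO wells and 100% = 60 µM reference IDE inhibitor Ii1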
The depositor's hits bear a star; ? = inconclusive; . = no result shown. Most compounds without a hit are left out; they make up all but 1.5% or so of the library.

SMILES	GLD-1 RNA inh	Bcl-xL primary	IDE act	MEX-5 binding	MCL1-BIM inh	IDE cell inh
COC(=O)\C(C(C)=O)=C(/C=C/C=C/N(C)C)N(C)C	21	32*	5	-8	26	7
O=C(O)/C=C\c1ccccc1Oc1cccc(Cl)c1	-2	32*	2	0	2	6
O=C1CCC/C(=N\NC(=O)COc2ccc(Cl)cc2)C1	64*	6	0	-3	10	-8
O=C(N/N=C/c1c(O)n(-c2ccc(Cl)cn2)c(=O)c2ccccc12)C1CC1	-9	-7	2	-2	-22	1
COc1ccccc1Nc1nnc(SCC(=O)NC2CC2)s1	3	-3	2	.	-4	-3
COC(=O)c1ccc(N/N=C/c2cc([N+](=O)[O-])cc(OC)c2O)cc1	-1	36*	3	-11	5	7
Cc1cn(CC(=O)NCCCN2CCCC2=O)c(=O)[nH]c1=O	.	.	1	.	.	.
O=C(CCCC(=O)NN=Cc1ccc(Cl)cc1Cl)NN=Cc1ccc(Cl)cc1Cl	.	.	5	.	.	.
CCn1cc(C(=O)NCc2ccccn2)c(=O)c2cc(S(=O)(=O)N3CCCCC3)ccc21	.	.	.	-72*	.	.
O=C(c1cc(F)ccc1F)C1CCCN(C(=O)CCCN2CCCCC2=O)C1 (stereo not given)	4	51*	3	-1	5	-3
Cc1ccn2c(CNCc3cnn(C)c3)c(C(=O)N3CCCCCC3)nc2c1	-1	67*	-1	.	0	2
N#CC1(NC(=O)COC(=O)c2ccccc2[N+](=O)[O-])CCCCC1	-1	7	6	3	-1	-1
CCCCc1ccc(/C=C2\C(=O)ON=C2c2ccccc2)s1	5	4	3	-33*	8	6
COc1ccc(NC(=O)c2cccc3c2C(=O)c2ccc(-c4cnc(OC)nc4)cc2S3(=O)=O)cc1	6	1	1	.	11	-4
Cc1cccc(C2Nc3ccccc3C(=O)N2NC(=O)c2ccc([N+](=O)[O-])cc2)n1 (stereo not given)	10	4	2	-54*	-4	1
O=C1C2=C(SCCS2)C(=O)N1c1ccccc1	13	14	-2	-45*	15	1
CCOc1cc(/C=N/NC(=O)c2ccc(CN3CCOCC3)cc2)ccc1OC	5	3	6	0	5	3
Oc1ccc(C2C[C@H]3CC[C@@H]2C3)cc1O (stereo not given in full)	4	12	-11	-65*	25	-1
O=S(=O)(Cc1ccccc1)Oc1ccccc1	-4	-4	1	-3	-13	1
O=C(c1ccco1)N1CCN(C(=O)c2cc(-c3ccccn3)nc3ccc(Cl)cc23)CC1	9	40*	-2	-12	37	0
Cc1cccc(C)c1OCCNC(=O)C(=O)NCc1ccco1	6	0	1	1	3	1
Cc1cc(C(=O)NCC(=O)OCC(=O)NCC2CCCO2)ccc1[N+](=O)[O-] (stereo not given)	1	5	0	.	-5	5
O=C(CCN1C(=O)C2C3C=CC(C3)C2C1=O)NCCN1CCCc2ccccc21 (stereo not given)	14	34*	4	0	31	2
O=C1NC(=S)S/C1=C\c1cc(Cl)cc(Cl)c1O	.	.	-136	.	.	.
NS(=O)(=O)c1ccc(-c2ccc(/C=C3\SC(=S)N(C4CCS(=O)(=O)C4)C3=O)o2)cc1 (stereo not given)	-68	-40	-58	.	-58	20*
